Compound activity: PubChem BioAssay, several laboratories
A selection: hits, their analogues and other compounds. The true share with any hit is near 2.3%.
Mcl1 Bid PPI = disrupts binding of human Mcl-1 to Bid peptide. inhibition, % at 21.7 µM. actives 0.97% (n = 220,000). TR-FRET Mcl-1/Bid-Dy647 peptide binding, 1536-well. Q07820. AID 1021;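 active means compounds that cut the binding signal by more than half at the single screening dose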;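 further: His-tagged Mcl-1 with europium anti-His antibody binding Bid BH3 peptide; 0% = Mcl-1 plus peptide wells and 100% = peptide-only wells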
Mcl-1 Bim block = human Bim-Mcl-1 interaction inhibition; Bead-based flow cytometry, Bim peptide-Mcl-1 binding; inhibition, % at 10 µM; actives 0.1% (n = 190,000); Q07820; in the data active means inhibition above about 40%;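 further: 0% = no compound tracer wells and 100% = peptide blocker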
GLD-1 TGE inh = GLD-1-TGE RNA interaction inhibition (C. elegans); purified GLD-1 + fluorescein TGE RNA, fluorescence polarization; inhibition, % at 5.96 µM; AID 2280; Q17339; actives 0.44% (n = 320,000);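 active means percent inhibition above a per-plate cutoff, the plate mean of test compounds plus 3 SD, cut at about 30% in these data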;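 further: 0% = DMSO wells with GLD-1 and probe and 100% = wells lacking GLD-1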
Target sequence (Q17339 whole entry, looked up): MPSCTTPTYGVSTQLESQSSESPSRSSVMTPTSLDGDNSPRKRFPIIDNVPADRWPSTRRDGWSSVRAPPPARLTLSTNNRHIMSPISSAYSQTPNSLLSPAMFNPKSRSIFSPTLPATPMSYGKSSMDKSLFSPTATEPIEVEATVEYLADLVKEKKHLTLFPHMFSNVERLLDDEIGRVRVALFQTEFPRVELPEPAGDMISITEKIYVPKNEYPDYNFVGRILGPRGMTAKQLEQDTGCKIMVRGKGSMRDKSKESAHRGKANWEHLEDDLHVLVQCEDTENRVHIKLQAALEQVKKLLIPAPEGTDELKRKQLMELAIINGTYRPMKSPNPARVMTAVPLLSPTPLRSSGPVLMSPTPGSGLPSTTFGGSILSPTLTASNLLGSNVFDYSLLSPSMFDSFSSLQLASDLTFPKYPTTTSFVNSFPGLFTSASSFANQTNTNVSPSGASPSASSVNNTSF
Mcl1-Noxa inh = disrupts binding of human Mcl-1 to Noxa peptide | Q07820 | TR-FRET Mcl-1/Noxa peptide binding, 2 h | inhibition, % at 21.7 µM | AID 1022 | actives 1.5% (n = 220,000);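 active means compounds that cut the protein-peptide binding signal by more than 50% relative to plate controls in a single-dose test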;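 further: His-tagged Mcl-1 with rhodamine Noxa BH3 peptide and terbium anti-His antibody; 0% = Mcl-1 plus Noxa peptide wells and 100% = peptide-only wells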
BCLXL inh = Bcl-xL (human) inhibition | actives 0.7% (n = 320,000) | AID 2129 | GST-Bcl-xL / FITC-Bim BH3 peptide fluorescence polarization | inhibition, % at 10.9 µM | Q07817;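 active means inhibition above the mean of all tested compounds plus 3 SD, cutoff set per campaign, cut at about 30% in these data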;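 further: 0% = DMSO wells and 100% = unlabeled Bim-BH3 peptide competitor; inhibitors lower millipolarization by displacing the labeled peptide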
Target sequence (Q07817 whole entry, looked up): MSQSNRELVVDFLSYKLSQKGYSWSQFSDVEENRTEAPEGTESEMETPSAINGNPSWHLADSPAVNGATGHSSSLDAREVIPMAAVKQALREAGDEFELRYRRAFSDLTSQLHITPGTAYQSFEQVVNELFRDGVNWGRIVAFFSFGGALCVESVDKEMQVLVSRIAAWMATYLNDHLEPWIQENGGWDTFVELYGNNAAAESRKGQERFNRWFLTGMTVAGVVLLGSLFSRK
MCL1-BIM inh = inhibitors of human MCL1 binding to BIM-BH3 peptide | Q07820 | GST-MCL1 / FITC-Bim-BH3 fluorescence polarization | inhibition, % at 10.9 µM | actives 0.68% (n = 320,000) | AID 2057;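 active means inhibition above the mean inhibition of all tested compounds plus 3 SD, set per campaign, cut at about 40% in these data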;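 further: 0% = DMSO wells and 100% = unlabeled Bim-BH3 peptide control; higher means more loss of mP so more displacement of Bim peptide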
Starred values were filed as active, the others as inactive; . = not tested or not shown.

SMILES | Mcl1 Bid PPI | Mcl-1 Bim block | GLD-1 TGE inh | Mcl1-Noxa inh | BCLXL inh | MCL1-BIM inh
COC1=C/C(=C/c2c(N)n3c(nc2=O)sc2cc(S(C)(=O)=O)ccc23)C=CC1=O | -8.6 | . | -35.5 | 54.3* | -21.0 | -36.5
Nc1ccc(N2CCN(c3ccc(F)cc3)CC2)cc1 | -30.1 | 1.0 | -10.0 | 60.5* | 13.2 | 13.1
COc1ccc(NS(=O)(=O)c2cc(C(=O)N3CCC3)ccc2C)cc1 | . | . | 4.0 | . | 1.6 | 1.2
COc1cc(C(C)=O)ccc1OCC(O)CNCC1(N2CCCCC2)CCCCC1 (centres undefined) | 5.0 | -1.0 | 3.2 | 25.2 | -1.8 | 0.1
COc1ccc2nc(C)cc(SCC(=O)N/N=C/c3c(OC)ccc4ccccc34)c2c1 | 63.8* | -12.0 | -0.6 | 2.5 | 2.6 | -6.0
CCCCN(C(=O)CSc1nnc(-c2ccccc2OC)n1C)c1c(N)n(Cc2ccccc2)c(=O)[nH]c1=O | -21.8 | -1.0 | 4.2 | 28.5 | -4.6 | -21.1
Cc1c(-n2cc(C(=O)c3cc(F)ccc3O)cc(C#N)c2=O)c(=O)n(-c2ccccc2)n1C | -27.0 | 0.0 | 7.3 | 16.7 | 16.2 | 14.2
COc1ccccc1NC(=O)CSc1nnc2ccc(-c3cccnc3)nn12 | -60.6 | -1.0 | 3.4 | 11.4 | -13.7 | -5.7
NC(=S)N/N=C/c1coc2c(ccc3ccccc32)c1=O | 76.5* | -4.0 | 12.0 | -1.7 | -0.1 | 4.6
CN1/C(=C/C2CC(=O)N(c3cccc4ccccc34)C2=O)C(C)(C)c2ccccc21 (centres undefined) | -38.3 | 0.0 | -27.6 | 53.9* | -40.1 | -66.6
O=C(O)CNC(=O)/C(=C/c1ccco1)NC(=O)/C=C/c1ccccc1 | -33.9 | 5.0 | 13.1 | 15.1 | 17.3 | 13.4
O=C(O)c1cc(O)ccc1N=Nc1ccccc1 | -45.6 | . | -0.9 | 5.0 | 1.7 | 1.4
CC(=O)c1ccc(NC(=O)C(C)n2c3ccccc3c3nc(=O)cc(C)n32)cc1 (centres undefined) | 97.2* | . | -1.0 | -3.9 | 8.5 | 11.3
CC1CCCCN1CC(=O)Nc1ccc(N2CCCCCC2)cc1 (centres undefined) | 35.9 | -7.0 | -3.6 | 58.5* | 15.2 | 3.6
O=S(=O)(Nc1ccncc1)c1ccccc1 | 15.4 | -1.0 | -0.5 | 0.5 | -1.9 | -1.1
O=[N+]([O-])c1cc(F)c2cccnc2c1O | -108.5 | . | -1.3 | -30.1 | -0.8 | -5.5
O=C(COc1ccc(/C=N/NC(=O)c2cc3ccccc3o2)cc1Cl)Nc1ccccc1 | 83.6* | -3.0 | -8.3 | 22.6 | -7.9 | -1.6
Cc1cc(N)n(-c2ccc3ccccc3c2)n1 | 96.4* | 0.0 | 2.2 | -8.7 | 6.4 | 7.3
CCn1cc(/C=C/c2cc[n+](C)cc2)c2ccccc21 | . | . | 65.7* | . | 40.7* | 22.6
CCN(CC)CCCn1c2c(c(SCC(=O)N3CCCc4ccccc43)nc1=O)CCC2 | . | . | -10.1 | . | 0.1 | 5.4
O=C(NCCCCc1ccccc1)C1CC(c2ccccc2[N+](=O)[O-])=NO1 (centres undefined) | 8.0 | -3.0 | 1.5 | 100.1* | -1.3 | -2.9
Cc1cc(-c2nnc(SCC(=O)c3ccc4c(c3)OCCO4)o2)no1 | -26.8 | -2.0 | 5.3 | 58.9* | 3.1 | 9.8
O=C(Cc1cccc2ccccc12)Nc1ccccc1 | . | . | -0.2 | . | 0.7 | 3.1
COc1ccc(C(C)=O)c(Oc2cc(NN3CCCCC3)c([N+](=O)[O-])cc2[N+](=O)[O-])c1 | . | . | 7.9 | . | 3.7 | 15.3
CC(=O)Nc1ccc(NC(=S)NC(=O)/C=C/c2ccc(Cl)cc2)cc1 | 6.6 | -1.0 | 5.3 | -7.8 | 3.8 | 2.9
SMILES | Mcl1 Bid PPI | Mcl-1 Bim block | GLD-1 TGE inh | Mcl1-Noxa inh | BCLXL inh | MCL1-BIM inh
CC(C)c1ccc(OCCCCN2CCCCC2)cc1 | . | . | 1.2 | . | -0.9 | 0.5
Cc1cccc(OCC(=O)NNC(=O)c2ccc([N+](=O)[O-])cc2)c1 | -2.2 | 0.0 | 0.9 | 0.3 | 3.1 | 1.5
Cc1cccc(C(=O)N2CCC(c3nc(-c4ccc(S(=O)(=O)N5CCOCC5)cc4)no3)CC2)c1 | . | 47.0* | 3.4 | . | 4.0 | 1.6
C#CCn1c(=NC(=O)c2ccc(Br)s2)sc2cc(NC(C)=O)ccc21 | 58.4* | -13.0 | -4.1 | -31.1 | 0.5 | -1.6
COc1ccc(OC)c(CCNC(=O)CCC(=O)N2CCOc3ccc(C)cc32)c1 | . | . | -9.8 | . | 7.0 | 1.1
COc1ccccc1OCCC(=O)OCC(=O)Nc1ccc(Br)cc1F | -18.0 | -1.0 | -6.9 | 2.6 | 4.6 | 4.3
COc1ccc(Cn2c(=O)[nH]c3cc(C(=O)NCCCOC(C)C)ccc3c2=O)cc1 | -22.2 | 1.0 | 4.0 | -0.6 | 4.2 | 5.8
Cc1nc2ccccc2c2c(N)c3ccccc3n12 | -19.3 | 3.0 | 26.1 | 26.9 | 35.3* | 22.4
COc1cc(C=C(c2nc3ccccc3s2)c2nc3ccccc3s2)ccc1O | -4.1 | -1.0 | -6.6 | 23.9 | 41.5* | 43.2*
CCCN1CCC(NC(=S)Nc2ccc(C(=O)OCC)cc2)CC1 | 84.3* | -5.0 | 3.7 | 0.2 | 1.7 | 5.1
Cc1ccc(C2=NN(C(=O)CNCCO)C(c3cccs3)C2)cc1 (centres undefined) | . | . | -8.6 | . | 1.4 | -0.6
CSc1ccc(NC(=O)NCCCN2CCN(c3ccccc3F)CC2)cc1 | -48.0 | 0.0 | 2.3 | 58.3* | 4.2 | -5.7
Cc1ccccc1NC(=O)/C=C/c1ccc([N+](=O)[O-])s1 | 51.8* | -6.0 | -1.5 | 14.2 | 2.1 | 0.0
CCCC(C(=O)O)N1C(=O)/C(=C/c2cccn2C)SC1=S (centres undefined) | 1.2 | -2.0 | -110.6 | 52.0* | -69.3 | -113.6
Cn1ncc(S(=O)(=O)Cc2ccccc2)c(Cl)c1=O | -5.4 | . | 6.5 | 68.4* | 5.9 | 24.0
CCc1ccc(NC(=O)Cn2nc(C(F)(F)F)c3c2CCC3)cc1 | 54.1* | -3.0 | 6.5 | 10.7 | 1.0 | 1.9
Cc1sc2ncnc(NCCN3CCOCC3)c2c1C | 54.7* | -5.0 | 5.3 | 17.1 | 7.3 | -0.6
COCCCn1c(=S)[nH]c2sc3c(c2c1=O)CCCS3 | -89.0 | -4.0 | 0.2 | 65.1* | 9.6 | 10.2
COc1ccc(NS(=O)(=O)c2cc(NC(=O)c3ccc(=O)[nH]n3)ccc2C)cc1 | . | . | 5.3 | . | 6.1 | 6.0
CCN(CC)c1ccc(/C=C/c2cc(-c3ccccc3)c3ccccc3n2)cc1 | -1.1 | . | -140.6 | 8.8 | 30.4* | 30.8
Cc1cc(NC(=O)C(C)Oc2ccc(Cl)cc2Cl)no1 (centres undefined) | . | . | -10.0 | . | 1.3 | -4.3
Cc1cccc(-n2c(SCC(=O)N3CC(=O)Nc4ccccc43)nc3ccccc3c2=O)c1C | -22.5 | -6.0 | 2.1 | -20.9 | -1.7 | -22.7
COc1cccc(NC(=O)c2ccncc2)c1 | -40.5 | 9.0 | -2.7 | -12.1 | 4.9 | 7.3
Cn1c(N)c(C#N)c2c(c1=S)CSC(C)(C)C2 | -58.5 | 3.0 | 8.1 | 20.3 | 16.0 | 13.1
CCOc1ccc(NC(=O)CCC(=O)NNC(=O)COc2ccccc2C)cc1 | -6.8 | 0.0 | 1.2 | 5.6 | 5.5 | 5.5
CC1(C)CC(=O)C2=C(C1)OC(N)=C(C#N)C2c1cccc(OC(=O)c2ccco2)c1 (centres undefined) | 97.1* | -5.0 | -3.4 | -6.0 | -0.2 | 7.3
CN(CCOc1ccc(Cl)c(Cl)c1)Cc1ccccc1 | . | . | 5.9 | . | 5.9 | 7.3
COc1cccc(-c2nn(C)c3sc(C(=O)NCc4ccc5c(c4)OCO5)cc23)c1 | -8.6 | 0.0 | -4.2 | -15.9 | 2.5 | 3.6
COc1ccc(-c2nnn(CC(=O)N(CCCO)C(C(=O)NC3CCCC3)c3ccncc3)n2)cc1 (centres undefined) | 87.0* | 0.0 | 6.0 | 7.4 | 5.0 | 3.9
